# From the supplement of paper PMC6555819
# Tests used:
# Assay in all cases: PBM binding z-score (relative to random genomic background probes); higher = stronger binding; sequences stand for … in GC…GCGATTGACAGCGTAGAATGAAGG
# [1] = test system: FXR:RXRa (NR concentration 270 nM, RXRa partner concentration 90 nM)
# Procedure, shortened: (§1)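 Scanned fluorescence from custom Agilent 4×180K protein-binding microarrays was regression-normalized. Binding z-scores use random background probes as reference. Ligand-free nuclear receptor dimers were incubated on the arrays for 1 h and detected with antibodies against each partner (one per run).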
# [2] = test system: LXRa:RXRa (NR concentration 270 nM, RXRa partner concentration 90 nM)
# Procedure, shortened: as §1
# [3] = test system: LXRa homodimer (NR concentration 270 nM)
# Procedure, shortened: as §1
# [4] = test system: LXRb:RXRa (NR concentration 270 nM, RXRa partner concentration 90 nM)
# Procedure, shortened: as §1
# [5] = test system: LXRb homodimer (NR concentration 270 nM)
# Procedure, shortened: as §1
# [6] = test system: PPARa:RXRa (NR concentration 270 nM, RXRa partner concentration 90 nM)
# Procedure, shortened: as §1
# [7] = test system: PPARg:RXRa (NR concentration 180 nM, RXRa partner concentration 90 nM)
# Procedure, shortened: as §1
# [8] = test system: PPARg:RXRa 270nM:90nM, anti-RXR (NR concentration 270 nM, RXRa partner concentration 90 nM)
# Procedure, shortened: as §1
# [9] = test system: PPARg:RXRa 30nM:10nM, anti-RXR (NR concentration 30 nM, RXRa partner concentration 10 nM)
# Procedure, shortened: as §1
# [10] = test system: PPARg:RXRa 90nM:30nM, anti-RXR (NR concentration 90 nM, RXRa partner concentration 30 nM)
# Procedure, shortened: as §1
# [11] = test system: PPARg:RXRa DBDmut IVT, anti-RXR (DBD mutation: RXRa K156A/R161A, NR concentration 270 nM, RXRa partner concentration 90 nM)
# Procedure, shortened: as §1
# [12] = test system: PPARg:RXRa IVT, anti-PPARg (NR concentration 270 nM, RXRa partner concentration 90 nM)
# Procedure, shortened: as §1
# [13] = test system: PPARg DBDmut:RXRa IVT, anti-PPARg (DBD mutation: PPARg1 K132A/R137A, NR concentration 270 nM, RXRa partner concentration 90 nM)
# Procedure, shortened: as §1
# [14] = test system: PPARg DBDmut IVT, anti-PPARg (DBD mutation: PPARg1 K132A/R137A, NR concentration 270 nM)
# Procedure, shortened: as §1
# [15] = test system: PPARg homodimer (NR concentration 180 nM)
# Procedure, shortened: as §1
# [16] = test system: PXR:RXRa (NR concentration 270 nM, RXRa partner concentration 90 nM)
# Procedure, shortened: as §1
# [17] = test system: PXR homodimer (NR concentration 270 nM)
# Procedure, shortened: as §1
# [18] = test system: RARa:RXR (NR concentration 270 nM, RXRa partner concentration 90 nM)
# Procedure, shortened: as §1
# [19] = test system: RARa homodimer (NR concentration 270 nM)
# Procedure, shortened: as §1
# [20] = test system: RARb:RXRa (NR concentration 270 nM, RXRa partner concentration 90 nM)
# Procedure, shortened: as §1
Sequence,PBM binding z-score [1],PBM binding z-score [2],PBM binding z-score [3],PBM binding z-score [4],PBM binding z-score [5],PBM binding z-score [6],PBM binding z-score [7],PBM binding z-score [8],PBM binding z-score [9],PBM binding z-score [10],PBM binding z-score [11],PBM binding z-score [12],PBM binding z-score [13],PBM binding z-score [14],PBM binding z-score [15],PBM binding z-score [16],PBM binding z-score [17],PBM binding z-score [18],PBM binding z-score [19],PBM binding z-score [20]
GCGGCTGGGGCAAAGCAGGTTACCATAAGGTTGG,0.63,0.104,-0.673,0.159,-0.912,0.636,0.139,-0.304,-0.825,-0.577,0.344,0.597,-2.01,-1.49,-0.191,0.338,-0.584,0.776,-1.18,1.07
CCAAACAGGTGAAAGGTAACTCAGTCTGGTACGC,0.642,0.809,-0.217,1.09,-0.282,3.85,7.47,7.29,7.5,8.18,3.27,4.15,0.615,0.037,1.17,1.01,0.17,2.3,1.21,1.21
GCTAGCAGGCCATTTGGGTTACTCAATGACGGGC,-0.367,-0.587,-0.387,-0.709,-0.959,0.0439,0.457,-0.378,-0.68,-0.152,0.933,0.903,-0.422,-0.474,-0.558,-0.229,-0.482,0.178,-0.714,0.189
CGTCCAAGGTGAGCAGGTCAGTGAAAGCGACGTG,0.495,0.118,-0.619,0.202,-1.28,1.73,0.537,1.08,-0.475,0.388,1.99,2.14,-0.318,-0.865,0.43,0.116,-0.516,0.783,-0.389,2.67
AGTCAAAGTTCACTAGGTAATGTAAGATTCAGCT,4.99,4.85,2.91,3.07,0.939,4.58,7.06,6.01,3.43,5.25,2.34,4.44,1.59,2.13,2.35,4.01,2.75,3.26,1.29,4.78
AGGCAAAGTTCATCTAGGTAACGTAAGATATGCT,6.62,5.97,4.54,3.71,1.35,4.88,5.55,5.87,2.83,4.72,1.08,3.73,1.34,0.748,3.08,5.33,6.34,3.96,1.67,4.72
CCTACTGTGCCAAGGTCATTGATCAGTCAAAGCA,3.24,3.74,1.67,3.26,0.681,4.05,3.18,3.78,1.24,2.83,3.52,3.07,-0.148,0.41,2.81,3.87,1.91,3.76,1.37,3.28
TCTTGTTGATCAACAGGAGGTTAAGAAAGATCGA,-0.388,1.08,0.0425,0.962,-0.0113,1.21,-0.165,1.01,2.18,2.1,0.718,0.445,1.15,0.996,-0.401,0.703,-0.344,0.688,-0.505,0.432
CCTAGCAGGCCAGGGTCACTCACGCATTTCGCTT,2.04,1.57,-0.247,1.73,-0.927,2.94,0.599,1.29,-0.606,0.36,0.345,0.942,-0.473,-1.26,1.45,2.31,-0.101,3.17,0.177,2.41
CCTCGGAGGACAACAGGAGGCCAGAGCTGCCAGA,-0.418,-0.512,-0.358,-1.07,-0.956,-0.509,0.0998,-0.942,-0.765,-0.807,-0.393,-0.707,-0.633,-1.31,-0.602,-0.549,-0.283,-0.45,-0.398,1.07
GGAACGTGGGCAAAGTTGATAGCATCTGTCGACG,-0.58,-0.566,-0.508,-0.667,-0.939,0.742,1.45,3.26,0.952,2.7,-0.0354,0.169,-0.243,-0.6,0.0888,-0.428,-0.473,-0.469,-0.252,0.113
TCATATAAGTAAAAGGTGAAAGTCGGTGTGGTAA,1.04,1.71,0.168,1.8,0.141,3.59,3.78,5.58,5.48,6.35,3.39,2.38,0.923,0.618,1.82,1.24,0.368,2.22,1.48,1.83
CCGACTGAGGCAGAAAGGTTACCATACCATCCGG,0.495,0.563,0.0475,0.877,-0.972,1.82,1.05,1.42,0.27,0.899,-0.0384,-0.0549,-1.78,-0.731,0.893,0.855,-0.109,1.69,0.393,1.62
ATCGAAAGGTCGTGAGGTGAGTCTACAGAAAGGC,4.96,3.75,0.0112,3.17,0.35,4.99,3.79,4.19,1.17,2.92,0.266,2.6,0.998,0.581,1.51,2.97,-0.0415,3.84,0.605,3.87
